Experimental data reported in PubChem BioAssay (NCATS).
Several values for one entry are separate records, joined by “and”; a condition that tells them apart may be missing. Equal entries are not always repeated. Records with an inconclusive call do not appear. Unmarked numbers belong to inactive results. Activity calls are given as the source filed them. The call rests on the fitted dose curve; in most records, active means well fitted cell-killing curve with a large enough effect; inconclusive means small, poorly fitted or top-dose-only effect; inactive means flat fitted curve, though single readings scatter.

Assay: Cellular viability qHTS for adrenocortical cancer (ACC) cell line SW-13 (AID 1963989); further: nearly all actives have a fitted effect of over 65% in size;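 on activity (max response): cells grown in serum-free medium with ITS supplement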
Conditions: SW-13 ACC cells viability, CellTiter-Glo, 48 h; activity (max response): stronger effect = lower value
Text: PI: Naris Nilubol, MD Surgical Oncology Program, National Cancer Institute (NCI) National Institute of Health (NIH), Bethesda, Maryland Adrenocortical cancer (ACC) is a rare malignancy with poor survival outcomes and few treatment options. Currently, mitotane is the only FDA-approved therapy for ACC. Although adjuvant radiation therapy is rarely utilized, it has the potential to improve survival in select cases. Through a quantitative high-throughput drug screen (qHTS), we identified auranofin (AF), a thioredoxin reductase (TXNRD) inhibitor, as a promising candidate drug. This study aims to evaluate whether AF can enhance the efficacy of radiation therapy in the treatment of ACC. Two human ACC cell lines, SW-13 and NCI-H295R, were screened using the National Center for Advancing Translational Sciences (NCATS) Pharmaceutical Collection (NPC) and the Mechanism Interrogation PlatE (MIPE) library (~4,991 compounds). CellTiter-Glo (Cat # G7570, Promega, Madison, WI) was utilized to measure cell viability. Described herein are the results of the corresponding viability assay.
PROTOCOL TABLE (as described by Inglese J, Shamu CE and Guy RK. 2007) SEQUENCE No. (e.g., 1, 2, 3, etc.); […] (e.g., Cells, Incubation, Reagent, etc.); VALUE; DESCRIPTION. 1; Cells; 5 uL; white, solid-bottom, 1536-well tissue-culture treated plates. 2; Time; overnight culture at 37C with 5% CO2. 3; Compounds and control; 23 nL; Kalypsis pin tool (Wako USA) equipped with a 1536-well pin head to transfer to the assay plates. 4; Time; 48 hours; 37C with 5% CO2. 5; Reagent; 4 uL; CellTiter-Glo luminescent substrate mix. 6; Time; 20 min at room temperature. 7; Detection; Luminescence; ViewLux plate reader NOTES (numbers refer to Sequence numbers above) 1. SW13 cells were harvested from a T175 flask and resuspended in ITS-supplemented DMEM serum-free medium at a concentration of 300 000 cells/mL. Then 5 uL of resuspended cells were dispensed into each well of white, solid-bottom, 1536-well tissue-culture-treated plates using a multidrop combi dispenser. The plates were covered with stainless steel gasket lids. 2-3. The plates were cultured overnight at 37C with 5% CO2. Twenty-three nL of compounds (eight selected concentrations from the NPC / MIPE) or positive control (10 mM stock of bortezomib) in DMSO was transferred to each well of the assay plate using a pin tool (Kalypsys, San Diego, CA, USA). The final concentration of the compounds in the 5 uL assay volume ranged from 0.5 nM to 46 uM. 4-6. After 48 hours of incubation at 37C and 5% CO2, 4 uL of CellTilter-Glo luminescent substrate mix (Promega, Madison, WI, USA) was added to each well. Then the plates were incubated for 20 minutes at room temperature. 7. After incubation, luminescence was measured using a ViewLux plate reader (PerkinElmer, Waltham, MA, USA) with a clear filter was used to measure the number of metabolically competent cells. To determine compound activity in the qHTS assay, the titration-response data for each sample was plotted and modeled by a four-parameter logistic fit yielding IC50 and efficacy (maximal response) values. […] REFERENCES: Inglese J, Shamu CE and Guy RK, Reporting data from high throughput screening of small molecule libraries, Nature Chemical Biology, 2007, 3(8): 438-441. doi.org/10.1038/nchembio0807-438.
On the % scale 0 is the no-effect control and ±100 the full control effect.

Row | SMILES | activity (max response) | Potency
1 | O=C(O)CNC(=O)c1ccccc1 | 6.31% | –
2 | CC1(O)CC(c2nc(-c3ccc4ccc(-c5ccccc5)nc4c3)c3c(N)nccn23)C1 (stereo not given) | -21% | –
3 | CON(C)C(=O)N1N=C(c2cc(F)ccc2F)S[C@@]1(CCCN)c1ccccc1 | – | 0.0141 µM (active)
4 | COC(=O)/C=C\C(=O)OC | 9.62% | –
5 | Nc1ncnc2c1C(=O)N(c1ccc(C3CCC(CC(=O)O)CC3)cc1)CCO2 (stereo not given) | 10.6% | –
6 | CCCCCCCCCCCCCC[N+](C)(C)Cc1ccccc1 | – | 6.51 µM (active)
7 | NS(=O)(=O)NCCNc1nonc1C(=Nc1ccc(F)c(Br)c1)NO | -16.2% | –
8 | O=C(O)/C=C(\CC(=O)O)C(=O)O | 7.17% | –
9 | OCc1ccccc1O | 6.34% | –
10 | O=C(Nc1cc(Oc2cc(F)c(NC(=O)C3(C(=O)Nc4ccc(F)cc4)CC3)cc2F)ccn1)C1CC1 | -9.83% | –
11 | COc1ccc(/C(C)=C/C(=O)O)c(OC)c1 | 9.2% | –
12 | CCCC(CCC)(C(=O)OCC)C(=O)OCC | 12.5% | –
13 | CCOC(=O)Nc1ccc(NCc2ccc(F)cc2)nc1N | -9.42% | –
14 | CCCCC(CC)COC(=O)c1ccccc1O (stereo not given) | 7.38% | –
15 | O=C(/C=C\n1cnc(-c2cc(C(F)(F)F)cc(C(F)(F)F)c2)n1)NNc1ccccn1 | – | 11.2 µM (active)
16 | Cc1onc(-c2ccccc2)c1-c1ccc(S(N)(=O)=O)cc1 | -10.6% and -23.5% | –
17 | CCCCCCn1c(=O)c2c(ncn2C)n(C)c1=O | 14% | –
18 | CCC(=O)NC[C@H](Cc1ccc(OCCc2nc(-c3ccccc3)oc2C)cc1)N/C(C)=C\C(=O)c1ccc(C(F)(F)F)cc1 | -7.93% | –
19 | OC1(c2ccccc2)CCNCC1 | 4.15% | –
20 | Cc1nnc(C(=O)NC(C)(C)c2nc(C(=O)NCc3ccc(F)cc3)c(O)c(=O)n2C)o1 | 8% and 11.5% | –

Row | SMILES | activity (max response) | Potency
21 | CNC[C@H](O)c1ccc(O)c(O)c1 | -16.4% and -3.87% | –
22 | COC[C@@H](c1ccc(C(F)(F)F)cc1)N1CCN(C2(C)CCN(C(=O)c3c(C)ncnc3C)CC2)C[C@H]1C | -14.2% | –
23 | CC1(C)O[C@@H]2C[C@H]3[C@@H]4C[C@H](F)C5=CC(=O)C=C[C@]5(C)[C@H]4[C@@H](O)C[C@]3(C)[C@]2(C(=O)CO)O1 | -3.16% and 0.473% | –
24 | O=C(O)c1cn(C2CC2)c2cc(N3CCNCC3)c(F)cc2c1=O | -3.87% and 6.05% | –
25 | CCC[C@H](NC(=O)[C@@H]1[C@H]2CCC[C@H]2CN1C(=O)[C@@H](NC(=O)[C@@H](NC(=O)c1cnccn1)C1CCCCC1)C(C)(C)C)C(=O)C(=O)NC1CC1 | -27.4% | –
26 | CC1=C(/C=C/C(C)=C/C=C/C(C)=C/C=C/C=C(C)/C=C/C=C(C)/C=C/C2=C(C)CCCC2(C)C)C(C)(C)CCC1 | -7.78% | –
27 | Cn1ncc(Cl)c1-c1cc(C(=O)N[C@H](CN)Cc2ccc(F)c(F)c2)sc1Cl | – | 8.91 µM (active)
28 | CC(C)(Sc1ccc(CCN(CCCCC2CCCCC2)C(=O)NC2CCCCC2)cc1)C(=O)O | 4.08% | –
29 | O=C(CCNNC(=O)c1ccncc1)NCc1ccccc1 | -0.798% | –
30 | CCn1c(-c2nonc2N)nc2cncc(CNC3CCNCC3)c21 | -7.16% | –
31 | NS(=O)(=O)c1ccc(Nc2nc(OCC3CCCCC3)c3[nH]cnc3n2)cc1 | – | 22.4 µM (active)
32 | CC(=O)N(CC(=O)N(C)C)c1ccccc1 | -5.65% | –
33 | O=S(=O)(O)c1ccc(O)cc1 | 11.9% | –
34 | NC(CS)C(=O)O (stereo not given) | 12.6% | –
35 | Cc1cc(NS(=O)(=O)c2ccc(N)cc2)no1 | 13.2% | –
36 | C[C@H](CN1CCCC1)C(=O)c1ccc(C(F)(F)F)cc1 | -1.72% | –
37 | CCC(C)(Oc1ccc(C2(c3ccc(OC(C)(CC)C(=O)O)cc3)CCCCC2)cc1)C(=O)O (stereo not given) | -4.64% and -4.83% | –
38 | O=C(O)CCNC(=O)c1ccc(N=Nc2ccc(O)c(C(=O)O)c2)cc1 | 4.01% and 3.9% | –
39 | CC1CC(OC(=O)C(O)c2ccccc2)CC(C)(C)N1C (stereo not given) | 2.77% | –
40 | CC(=O)NC(=O)c1ccccc1O | -23.9% | –
